# How the values were obtained:
# Test in all cases: cross-linking mass spectrometry
# Histone H2B type 1-N = Histone H2B type 1-N (UniProt Q99877)
# [1] = biological target: Elongation factor 1-alpha 2 (UniProt Q05639)
# [2] = biological target: T1, LIM and SH3 domain protein 1 (UniProt Q14847)
# T1 sequence: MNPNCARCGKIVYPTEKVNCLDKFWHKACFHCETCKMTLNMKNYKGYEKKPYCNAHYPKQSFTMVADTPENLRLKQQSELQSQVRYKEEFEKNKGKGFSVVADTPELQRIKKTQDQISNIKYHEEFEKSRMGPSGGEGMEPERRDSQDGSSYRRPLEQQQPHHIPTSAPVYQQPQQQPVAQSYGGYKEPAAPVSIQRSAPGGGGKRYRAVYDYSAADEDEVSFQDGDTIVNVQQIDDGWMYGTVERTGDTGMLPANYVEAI
# [3] = biological target: Ubiquitin-ribosomal protein eS31 fusion protein (UniProt P62979)
# [4] = biological target: Large ribosomal subunit protein uL4 (UniProt P36578)
# Vimentin = Vimentin (UniProt P08670)
# Actin, cytoplasmic 1 = Actin, cytoplasmic 1 (UniProt P60709)
# [5] = biological target: Large ribosomal subunit protein eL31 (UniProt P62899)
# Chain of Peptidyl-prolyl cis-trans isomerase A, P62937 (P62937 whole entry): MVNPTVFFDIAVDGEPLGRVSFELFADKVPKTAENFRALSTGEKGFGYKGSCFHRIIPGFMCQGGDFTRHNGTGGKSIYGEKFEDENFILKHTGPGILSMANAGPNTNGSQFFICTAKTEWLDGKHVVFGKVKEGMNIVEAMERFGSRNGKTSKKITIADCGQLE
substance,measurement,setting,value
"Peptidyl-prolyl cis-trans isomerase A, P62937",listed as a hit,Histone H2B type 1-N,yes
"Actin, cytoplasmic 1, P60709",listed as a hit,[1],yes
same,listed as a hit,Histone H2B type 1-N,yes
same,listed as a hit,[2],yes
same,listed as a hit,[3],yes
"Large ribosomal subunit protein uL6, P32969",listed as a hit,[4],yes
"Protein S100-A6, P06703",listed as a hit,Vimentin,yes
"Elongation factor 2, P13639",listed as a hit,"Actin, cytoplasmic 1",yes
"Large ribosomal subunit protein uL29, P42766",listed as a hit,[5],yes
